From PubChem BioAssay (Tox21)
Records with an inconclusive call do not appear. Calls of active or inactive are those of the source. Calls come from the whole dose curve; as a rule, active = well fitted curve in the direction sought with a large enough effect in the repeat runs; inconclusive = weak or mixed curves; inactive = no such curve, though single readings can be large; an effect the other way counts as inactive or inconclusive.

Assays:
[1] = target: Nuclear receptor subfamily 1 group I member 2 (Homo sapiens) (UniProt O75469); experiment: Human pregnane X receptor (PXR) activation by small molecules, qHTS assay (AID 1346985); note: nearly all actives have a fitted effect of over 40% in size; note: potency is the fitted concentration of half-maximal effect
Outline: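 DPX-2 cells (HepG2 co-transfected with a PXR response element and a CYP3A4-promoter luciferase construct) were seeded at 2,000 per well, rested 5 hr at 37C, then exposed to DMSO-dissolved compounds for 24 hr. Activation was read as luciferase luminescence.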

[2] = target: Cytochrome P450 2D6 (Homo sapiens) (UniProt P10635); experiment: Cytochrome P450 Family 2 Subfamily D Member 6 (CYP2D6) small molecule antagonists: luciferase reporter qHTS assay (AID 1671196); note: nearly all actives have a fitted effect of over 50% in size; note: potency is the fitted concentration of half-maximal effect; for activity change, negative = inhibition: series mostly up to about 120 µM
Sequence of Cytochrome P450 2D6 (Homo sapiens) (P10635 whole entry, looked up): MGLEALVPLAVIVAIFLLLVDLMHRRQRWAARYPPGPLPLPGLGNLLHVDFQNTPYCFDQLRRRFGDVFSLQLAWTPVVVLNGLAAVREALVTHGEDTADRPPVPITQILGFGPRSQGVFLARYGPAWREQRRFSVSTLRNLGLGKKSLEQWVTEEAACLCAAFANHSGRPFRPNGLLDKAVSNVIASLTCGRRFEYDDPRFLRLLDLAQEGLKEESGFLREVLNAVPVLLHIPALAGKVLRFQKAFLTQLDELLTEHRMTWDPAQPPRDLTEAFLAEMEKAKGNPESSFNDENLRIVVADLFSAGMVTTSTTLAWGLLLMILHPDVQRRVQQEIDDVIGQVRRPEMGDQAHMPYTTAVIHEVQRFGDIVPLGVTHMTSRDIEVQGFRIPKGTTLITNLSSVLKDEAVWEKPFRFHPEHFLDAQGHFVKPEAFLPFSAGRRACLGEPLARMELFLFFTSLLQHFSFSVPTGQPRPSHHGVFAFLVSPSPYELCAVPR
Outline: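 Room-temperature luminescent CYP2D6 activity assay: compound preincubated 10 min with enzyme–substrate mix, NADPH-initiated reaction 1 h, detection reagent 20 min before reading.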

[3] = target: Cytochrome P450 2C9 (Homo sapiens) (UniProt P11712); experiment: Cytochrome P450 Family 2 Subfamily C Member 9 (CYP2C9) small molecule antagonists: luciferase reporter qHTS assay (AID 1671198); note: nearly all actives have a fitted effect of over 50% in size; note: potency is the fitted concentration of half-maximal effect; for activity change, negative = inhibition: series mostly up to about 120 µM
Sequence of Cytochrome P450 2C9 (Homo sapiens) (P11712 whole entry, looked up): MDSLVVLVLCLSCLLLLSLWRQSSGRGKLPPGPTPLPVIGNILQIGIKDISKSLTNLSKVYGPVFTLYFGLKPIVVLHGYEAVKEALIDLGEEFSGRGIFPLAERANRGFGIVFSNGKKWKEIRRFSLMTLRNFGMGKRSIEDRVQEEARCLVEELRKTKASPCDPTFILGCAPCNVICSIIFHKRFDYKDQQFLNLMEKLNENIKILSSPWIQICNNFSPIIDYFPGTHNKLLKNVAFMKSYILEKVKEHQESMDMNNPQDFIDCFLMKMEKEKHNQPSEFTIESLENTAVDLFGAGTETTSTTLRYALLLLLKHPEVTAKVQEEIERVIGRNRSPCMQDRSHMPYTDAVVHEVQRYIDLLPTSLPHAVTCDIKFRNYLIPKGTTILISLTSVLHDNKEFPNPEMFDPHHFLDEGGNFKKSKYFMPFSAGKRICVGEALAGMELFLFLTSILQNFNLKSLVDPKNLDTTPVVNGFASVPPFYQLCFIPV
Outline: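 P450-Glo proluciferin substrate with CYP2C9 enzyme; 10 min RT preincubation, then NADPH regeneration 1 h at 37C; luciferin detection reagent 20 min RT, luminescence in relative luminescence units.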

[4] = target: Cytochrome P450 1A2 (Homo sapiens) (UniProt P05177); experiment: Cytochrome P450 Family 1 Subfamily A Member 2 (CYP1A2) small molecule antagonists: luciferase reporter qHTS assay (AID 1671199); note: nearly all actives have a fitted effect of over 50% in size; note: potency is the fitted concentration of half-maximal effect; for activity change, negative = inhibition: series mostly up to about 120 µM
Sequence of Cytochrome P450 1A2 (Homo sapiens) (P05177 whole entry, looked up): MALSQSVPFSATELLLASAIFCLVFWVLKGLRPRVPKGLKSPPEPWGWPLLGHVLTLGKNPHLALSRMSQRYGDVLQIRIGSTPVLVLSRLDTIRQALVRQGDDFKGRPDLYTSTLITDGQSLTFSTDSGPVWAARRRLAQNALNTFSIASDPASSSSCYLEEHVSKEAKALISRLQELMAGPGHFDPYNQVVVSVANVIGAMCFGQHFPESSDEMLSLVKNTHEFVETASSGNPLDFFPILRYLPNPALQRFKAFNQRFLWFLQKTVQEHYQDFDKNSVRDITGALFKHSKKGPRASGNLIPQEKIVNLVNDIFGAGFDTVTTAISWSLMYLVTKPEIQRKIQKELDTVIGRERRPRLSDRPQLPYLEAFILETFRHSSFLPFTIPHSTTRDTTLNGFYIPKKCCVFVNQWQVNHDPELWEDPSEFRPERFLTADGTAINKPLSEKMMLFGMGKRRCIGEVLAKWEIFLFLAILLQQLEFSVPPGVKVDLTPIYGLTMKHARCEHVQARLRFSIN
Outline: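 Room-temperature CYP1A2 reaction with proluciferin substrate: compounds added from DMSO, 10 min preincubation, NADPH regeneration for 1 h. Luciferin detection reagent then added; luminescence recorded as RLU.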

[5] = target: Voltage-gated inwardly rectifying potassium channel KCNH2 (Homo sapiens) (UniProt Q12809); experiment: Human Ether-a-go-go-Related Gene (hERG) channel small molecule antagonists: fluorescence cell-based qHTS assay (AID 1671200); note: nearly all actives have a fitted effect of over 50% in size; note: potency is the fitted concentration of half-maximal effect;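 for activity change, negative = inhibition: hERG-expressing U2OS cells given a thallium stimulus after FluxOR II dye loading; series mostly up to about 77 µM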
Sequence of Voltage-gated inwardly rectifying potassium channel KCNH2 (Homo sapiens) (Q12809 whole entry, looked up): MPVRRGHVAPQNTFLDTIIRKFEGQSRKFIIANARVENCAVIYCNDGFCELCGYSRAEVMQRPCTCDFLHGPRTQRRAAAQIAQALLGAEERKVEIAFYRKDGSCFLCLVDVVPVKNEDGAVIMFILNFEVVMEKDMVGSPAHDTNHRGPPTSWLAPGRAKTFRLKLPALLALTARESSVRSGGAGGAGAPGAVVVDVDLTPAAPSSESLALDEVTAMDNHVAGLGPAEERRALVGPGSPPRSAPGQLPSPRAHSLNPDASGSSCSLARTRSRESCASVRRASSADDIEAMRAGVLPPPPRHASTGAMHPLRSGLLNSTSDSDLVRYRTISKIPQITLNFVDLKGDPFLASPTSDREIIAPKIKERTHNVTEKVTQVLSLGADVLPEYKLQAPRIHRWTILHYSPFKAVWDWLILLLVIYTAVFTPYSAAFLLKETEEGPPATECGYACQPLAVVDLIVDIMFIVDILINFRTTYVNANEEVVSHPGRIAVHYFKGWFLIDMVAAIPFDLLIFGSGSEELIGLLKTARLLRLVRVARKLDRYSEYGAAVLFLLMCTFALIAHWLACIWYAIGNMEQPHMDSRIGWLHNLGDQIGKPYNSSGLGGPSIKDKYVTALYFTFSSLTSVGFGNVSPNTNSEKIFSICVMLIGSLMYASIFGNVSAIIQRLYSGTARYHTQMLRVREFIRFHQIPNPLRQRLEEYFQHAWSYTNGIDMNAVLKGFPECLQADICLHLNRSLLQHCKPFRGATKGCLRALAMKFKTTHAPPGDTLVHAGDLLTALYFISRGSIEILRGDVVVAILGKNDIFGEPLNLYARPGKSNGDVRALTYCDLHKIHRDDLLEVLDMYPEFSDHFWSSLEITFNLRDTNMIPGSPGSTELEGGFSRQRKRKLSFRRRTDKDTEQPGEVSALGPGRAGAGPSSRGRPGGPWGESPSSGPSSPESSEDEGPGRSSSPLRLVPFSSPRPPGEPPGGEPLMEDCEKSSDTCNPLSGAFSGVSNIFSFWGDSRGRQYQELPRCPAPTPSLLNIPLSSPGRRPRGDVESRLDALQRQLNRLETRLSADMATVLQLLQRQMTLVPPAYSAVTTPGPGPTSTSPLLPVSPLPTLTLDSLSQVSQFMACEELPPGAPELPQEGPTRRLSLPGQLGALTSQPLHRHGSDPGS
Outline: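 Thallium served as the potassium surrogate; its influx into dye-loaded U2OS cells carrying the channel was measured by fluorescence over 2 min.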

[6] = target: Cytochrome P450 3A4 (Homo sapiens) (UniProt P08684); experiment: Cytochrome P450 Family 3 Subfamily A Member 4 (CYP3A4) small molecule antagonists: luciferase reporter qHTS assay (AID 1671201)
Sequence of Cytochrome P450 3A4 (Homo sapiens) (P08684 whole entry, looked up): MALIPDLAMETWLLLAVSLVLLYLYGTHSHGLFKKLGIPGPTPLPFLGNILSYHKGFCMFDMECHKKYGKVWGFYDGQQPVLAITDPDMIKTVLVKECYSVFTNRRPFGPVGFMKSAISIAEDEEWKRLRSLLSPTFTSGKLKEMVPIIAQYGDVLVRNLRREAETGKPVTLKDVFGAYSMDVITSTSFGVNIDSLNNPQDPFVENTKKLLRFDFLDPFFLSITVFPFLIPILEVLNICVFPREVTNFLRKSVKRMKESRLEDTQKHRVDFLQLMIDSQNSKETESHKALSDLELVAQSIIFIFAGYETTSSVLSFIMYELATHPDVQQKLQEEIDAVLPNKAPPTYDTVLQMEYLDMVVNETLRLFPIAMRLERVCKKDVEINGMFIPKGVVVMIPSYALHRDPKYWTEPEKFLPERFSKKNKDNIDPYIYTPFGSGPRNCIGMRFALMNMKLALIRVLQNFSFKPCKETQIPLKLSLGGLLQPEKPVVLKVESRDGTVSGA
Outline: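 Relative luminescence units after 20 min with luciferin detection reagent served as read-out. Beforehand, CYP3A4 turned over a proluciferin substrate for 1 h at room temperature with NADPH regeneration, following 10 min compound preincubation.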

[7] = target: Nuclear receptor subfamily 1 group I member 2 (Homo sapiens) (UniProt O75469); experiment: CYP3A4 induction through human pregnane X receptor (PXR) by small molecules, qHTS assay (AID 1346984); note: nearly all actives have a fitted effect of over 40% in size
Outline: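 Cells (DPX-2; HepG2 with PXR element plus CYP3A4-promoter luciferase) settled 5hr, then were treated 24hr at 37C. A 3hr, 3uM-final Luciferin-IPA step preceded luminescence measurement with One-Glo.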

[8] = target: Cytochrome P450 2C19 (Homo sapiens) (UniProt P33261); experiment: Cytochrome P450 Family 2 Subfamily C Member 19 (CYP2C19) small molecule antagonists: luciferase reporter qHTS assay (AID 1671197); note: nearly all actives have a fitted effect of over 65% in size; note: potency is the fitted concentration of half-maximal effect; for activity change, negative = inhibition: series mostly up to about 120 µM
Sequence of Cytochrome P450 2C19 (Homo sapiens) (P33261 whole entry, looked up): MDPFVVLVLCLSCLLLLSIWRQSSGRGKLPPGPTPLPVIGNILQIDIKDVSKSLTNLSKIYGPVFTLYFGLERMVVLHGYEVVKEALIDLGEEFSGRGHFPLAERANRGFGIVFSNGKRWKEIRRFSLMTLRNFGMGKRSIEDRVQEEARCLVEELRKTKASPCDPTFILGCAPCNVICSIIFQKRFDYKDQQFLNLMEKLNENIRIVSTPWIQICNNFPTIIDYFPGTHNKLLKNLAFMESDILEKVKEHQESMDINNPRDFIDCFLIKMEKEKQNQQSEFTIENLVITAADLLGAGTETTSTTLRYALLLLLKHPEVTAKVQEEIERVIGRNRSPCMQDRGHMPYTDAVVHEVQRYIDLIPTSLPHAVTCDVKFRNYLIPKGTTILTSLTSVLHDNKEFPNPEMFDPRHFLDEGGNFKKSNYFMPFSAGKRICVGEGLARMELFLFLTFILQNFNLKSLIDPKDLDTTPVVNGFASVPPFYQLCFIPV
Outline: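 Compounds were tested on CYP2C19 activity via proluciferin conversion to luciferin. The 37C, 1 h reaction followed NADPH addition; detection reagent stopped it.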
% is set by controls: 0 for no effect and ±100 for the full control effect.

NCCc1ccn[nH]1
inactive: Potency [1] | Potency [2] | Potency [3] | Potency [4] | Potency [5] | Potency [6]

CC(C)(CO)[C@@H](O)C(=O)NCCCO
inactive: outcome [7] | Potency [1] | Potency [2] | Potency [8] | Potency [3] | Potency [4] | Potency [5] | Potency [6]

O=c1cc(O)c(Cl)c[nH]1
inactive: outcome [7] | Potency [1] | Potency [2] | Potency [8] | Potency [3] | Potency [4] | Potency [5] | Potency [6]

NS(=O)(=O)c1cc2c(cc1Cl)NC(C(Cl)Cl)NS2(=O)=O (stereo not drawn)
inactive: outcome [7] | Potency [1] | Potency [2] | Potency [3] | Potency [4] | Potency [5] | Potency [6]

Nc1ccc(/C=C/c2ccc(N)cc2S(=O)(=O)O)c(S(=O)(=O)O)c1
inactive: outcome [7] | Potency [1] | activity change, negative = inhibition [2] -0.348% [at 0.435 µM] | activity change, negative = inhibition [8] 14.7% [at 0.435 µM] | activity change, negative = inhibition [3] 3.26% [at 0.435 µM] | activity change, negative = inhibition [4] 12.7% [at 0.435 µM] | activity change, negative = inhibition [5] 0.168% [at 0.29 µM] | activity change, negative = inhibition [6] 15.4% [at 0.435 µM]

COc1ccc(/C=N/NC(=O)c2ccncc2)cc1OC
active: Potency [8] 34.7 µM | Potency [3] 17.4 µM
inactive: outcome [7] | Potency [1] | Potency [5]

CCNC(=O)/C=C/c1cccc(Br)c1
active: Potency [4] 2.57 µM
inactive: outcome [7] | Potency [1] | Potency [8] | Potency [3] | Potency [5] | Potency [6]

O=C(/C=C/c1ccccc1)NCCO
active: Potency [8] 15.5 µM | Potency [3] 13.8 µM
inactive: outcome [7] | Potency [1] | Potency [5] | Potency [6]

CCC1Nc2cc(Cl)c(S(N)(=O)=O)cc2S(=O)(=O)N1 (stereo not drawn)
inactive: outcome [7] | Potency [1] | Potency [2] | Potency [8] | Potency [3] | Potency [5] | Potency [6]

O=C(Oc1ccccc1C(=O)O)c1ccccc1O
inactive: outcome [7] | Potency [1] | Potency [2] | Potency [4] | Potency [5] | Potency [6]

Cc1ccc(S(=O)(=O)NC(=O)NC2CCCCCCC2)cc1
active: Potency [3] 11 µM
inactive: outcome [7] | Potency [2] | Potency [5] | Potency [6]

CCOC(=O)OCC/C(SC(=O)OCC)=C(\C)N(C=O)Cc1cnc(C)nc1N
inactive: Potency [8] | Potency [3] | Potency [4] | Potency [5]
active: Potency [2] 2.45 µM

Cc1cccc(Nc2ccncc2S(=O)(=O)NC(=O)NC(C)C)c1
inactive: Potency [1] | Potency [2] | Potency [8] | Potency [5]
active: Potency [3] 13.8 µM

CC(=O)N(CC(O)CO)c1c(I)c(C(=O)NCC(O)CO)c(I)c(C(=O)NCC(O)CO)c1I (stereo not drawn)
inactive: outcome [7] | Potency [1] | Potency [2] | Potency [8] | Potency [4] | Potency [5] | Potency [6]

CNCc1ccccc1
inactive: outcome [7] | Potency [1] | Potency [4] | Potency [5] | Potency [6]

CN[C@@H]1[C@H](O)[C@H](NC)[C@H]2O[C@@]3(O)C(=O)C[C@@H](C)O[C@H]3O[C@@H]2[C@H]1O
inactive: outcome [7] | Potency [1] | Potency [3] | Potency [5]

Cn1c(=O)c2c(ncn2CC2OCCO2)n(C)c1=O
inactive: outcome [7] | Potency [1] | Potency [2] | Potency [3] | Potency [5] | Potency [6]

NC(=O)NC(=O)Cc1ccccc1
inactive: outcome [7] | Potency [1] | Potency [2] | Potency [8] | Potency [3] | Potency [5] | Potency [6]

NC(=O)C1(N2CCCCC2)CCN(CCCC(=O)c2ccc(F)cc2)CC1
active: Potency [2] 4.9 µM
inactive: Potency [1] | Potency [8] | Potency [3] | Potency [4] | Potency [6]

COCC(=O)Nc1c(I)c(C(=O)NCC(O)CO)c(I)c(C(=O)N(C)CC(O)CO)c1I (stereo not drawn)
inactive: outcome [7] | Potency [8] | Potency [3] | Potency [4] | Potency [5] | Potency [6]

Nc1ccc(S(=O)(=O)Nc2ccccn2)cc1
inactive: outcome [7] | Potency [1] | Potency [2] | Potency [8] | Potency [3] | Potency [4] | Potency [5]

O=C(CN1CCN(Cc2ccc3c(c2)OCO3)CC1)N1c2ccccc2Sc2ccccc21
inactive: outcome [7] | Potency [4]
active: Potency [2] 0.55 µM | Potency [8] 34.7 µM | Potency [3] 15.5 µM | Potency [5] 4.77 µM

O=C(Nc1cccc(C2=NCCN2)c1)Nc1cccc(C2=NCCN2)c1
inactive: outcome [7] | Potency [1] | activity change, negative = inhibition [8] -6.53% [at 23.6 µM] | activity change, negative = inhibition [3] 0.456% [at 23.6 µM] | activity change, negative = inhibition [5] 4.21% [at 15.8 µM] | activity change, negative = inhibition [6] 41.3% [at 23.6 µM]

CO[Si](CCCS)(OC)OC
inactive: Potency [2] | Potency [8] | Potency [3] | Potency [4] | Potency [5]

O=C(O)/C=C/c1ccccc1
active: Potency [2] 39.9 µM
inactive: outcome [7] | Potency [1] | Potency [8] | Potency [3] | Potency [5] | Potency [6]

CCCCOC(=O)[C@@H](C)Oc1ccc(Oc2ccc(C(F)(F)F)cn2)cc1
active: Potency [8] 25.3 µM | Potency [3] 16 µM
inactive: Potency [2]

COc1cc2c(Nc3ccc(Br)cc3F)ncnc2cc1OCC1CCN(C)CC1
inactive: outcome [7] | Potency [2] | Potency [8] | Potency [3] | Potency [5] | Potency [6]
active: Potency [1] 14.1 µM | Potency [4] 30.9 µM

COc1cc2c3cc1Oc1cc(ccc1O)C[C@@H]1c4c(cc(OC)c(O)c4Oc4ccc(cc4)C[C@@H]3N(C)CC2)CC[N+]1(C)C
inactive: outcome [7] | Potency [1] | Potency [2] | Potency [8] | Potency [3] | Potency [4] | Potency [5] | Potency [6]

O=c1[nH]c(=O)c2ccccc2o1
inactive: outcome [7] | Potency [1] | Potency [8] | Potency [3] | Potency [4] | Potency [5] | Potency [6]

Cc1c(C(C)C)c(=O)n(-c2ccccc2)n1C
active: Potency [8] 43.6 µM
inactive: outcome [7] | Potency [1] | Potency [3] | Potency [4] | Potency [5] | Potency [6]
